Assay results as given in PubChem BioAssay (Tox21).
Several values for one entry are separate records, joined by “and”; a condition that tells them apart may be missing. Identical values can stand only once. Results filed as inconclusive are left out. Activity calls are given as the source filed them. The call rests on the fitted dose curve; in most records, active means well fitted curve in the direction sought with a large enough effect in the repeat runs; inconclusive means weak or mixed curves; inactive means no such curve, though single readings can be large; an effect the other way counts as inactive or inconclusive.

Experiments:
[1] = A CellTox Green Cytotoxicity Assay to monitor cytotoxicity in HepG2 cells - 0 hour (AID 1224882); details: CellTox Green fluorescence; series mostly up to 76.8 µM; further: nearly all actives have a fitted effect of over 35% in size
Summary of the method: (§1)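 Cells and non-lytic dye reagent are dispensed together (600 HepG2 cells/well) and incubated 5 h before DMSO compound transfer. Kinetic fluorescence is then recorded in the same wells during 40 h at 37 C.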

[2] = A CellTox Green Cytotoxicity Assay to monitor cytotoxicity in HepG2 cells - 32 hour (AID 1224883); details: CellTox Green fluorescence; series mostly up to 76.8 µM; further: nearly all actives have a fitted effect of over 50% in size; further: potency means the concentration at half of the fitted maximal effect
Summary of the method: as §1

[3] = A CellTox Green Cytotoxicity Assay to monitor cytotoxicity in HEK293 cells - 8 hour (AID 1224884); details: CellTox Green fluorescence; series mostly up to 76.8 µM; further: nearly all actives have a fitted effect of over 35% in size
Summary of the method: (§2)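 Cells (HEK293, 600/well) and dye reagent are dispensed together. After 5 h at 37 C, 23 nL compound is pinned in. Plates stay at 37 C for 40 h with fluorescence read at 0h, 8h, 16h, 24h, 32h and 40h.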

[4] = qHTS RealTime-Glo MT Cell Viability Assay in HEK293 cells - 24 hour (AID 1224886); details: RealTime-Glo luminescence; series mostly up to 76.8 µM; further: nearly all actives have a fitted effect of over 50% in size; further: potency means the concentration at half of the fitted maximal effect
Summary of the method: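 Quantitative high-throughput screen of the Tox21 10K library in HEK293: cells and RealTime-Glo reagents plated together, compound added at 5 h, luminescence monitored through 40 h at 37 C.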

[5] = qHTS RealTime-Glo MT Cell Viability Assay in HEK293 cells - 8 hour (AID 1224887); details: RealTime-Glo luminescence; series mostly up to 76.8 µM; further: nearly all actives have a fitted effect of over 50% in size; further: potency means the concentration at half of the fitted maximal effect
Summary of the method: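 Real-time viability in HEK293: signal arises when living cells convert a prosubstrate for NanoLuc in the medium, so luminescence tracks viable cell number. Compound (23 nL, DMSO) added 5 h post-seeding; kinetic reads at 0–40 h, 37 C.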

[6] = qHTS RealTime-Glo MT Cell Viability Assay in HepG2 cells - 0 hour (AID 1224889); details: RealTime-Glo luminescence; series mostly up to 76.8 µM; further: nearly all actives have a fitted effect of over 50% in size
Summary of the method: (§3)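 Compound treatment began 5 h after plating HepG2 cells (600/well) with NanoLuc luciferase and prosubstrate. Plates stayed at 37 C for 40 h; luminescence was captured at six time points, 0 h through 40 h.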

[7] = A CellTox Green Cytotoxicity Assay to monitor cytotoxicity in HepG2 cells - 8 hour (AID 1224890); details: CellTox Green fluorescence; series mostly up to 76.8 µM; further: nearly all actives have a fitted effect of over 45% in size
Summary of the method: as §1

[8] = qHTS RealTime-Glo MT Cell Viability Assay in HepG2 cells - 16 hour (AID 1224885); details: RealTime-Glo luminescence; series mostly up to 76.8 µM; further: nearly all actives have a fitted effect of over 50% in size; further: potency means the concentration at half of the fitted maximal effect
Summary of the method: as §3

[9] = A CellTox Green Cytotoxicity Assay to monitor cytotoxicity in HEK293 cells - 16 hour (AID 1224888); details: CellTox Green fluorescence; series mostly up to 76.8 µM; further: nearly all actives have a fitted effect of over 35% in size
Summary of the method: as §2

Measured: Potency

O=C(OCC(COC(=O)c1ccccc1)(COC(=O)c1ccccc1)COC(=O)c1ccccc1)c1ccccc1
inactive: [1] | [2] | [3] | [6] | [7]
active: [4] 48.9 µM | [5] 24.5 µM

CCCCN(CCCC)c1ccc(C(=O)c2ccccc2C(=O)O)c(O)c1
inactive: [1] | [4] | [5] | [6] | [7]

CCc1cc(Cc2cc(CC)cc(C(C)(C)C)c2O)c(O)c(C(C)(C)C)c1
active: [8] 49 µM | [4] 15.5 µM | [5] 13.8 µM
inactive: [1] | [3] | [6]

Cc1cccc2c1cc1ccc3cccc4ccc2c1c34
inactive: [1] | [2] | [8] | [6] | [7]

CCCCCCOC(=O)c1ccc(O)cc1
active: [2] 43.7 µM and 7.76 µM | [4] 43.7 µM and 24.5 µM | [5] 43.7 µM and 24.5 µM
inactive: [1] | [3] | [8] | [9] | [6] | [7]
